# Test results from PubChem BioAssay AID1159580 (chemical genetic matrix, 2015).
# About 2,000 (36%) of roughly 5,500 compounds were called active. About 18% were inconclusive and are not listed. The list shows a part of the results. A number with no mark means an inactive call. Cut-off read from the data, not from the text of the source: active = normalized growth mostly below about 0.91 (no sharp cut-off); inconclusive = no clear call, values can overlap the other calls; inactive = mostly above about 0.92.
# Experiment: chemical genetic growth profiling, strain panel (AID 1159580);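 note: tested at 20 µM; growth read once vehicle control cultures reached saturation at 30 °C; 1 = growth at the plate median or of vehicle wells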
# Settings: S. cerevisiae deletion strains, growth OD
# [1] = locus YHR030C, strain SLT2, stronger effect = lower value
# [2] = locus YHR079C, strain IRE1, stronger effect = lower value
# [3] = locus YJL095W, strain BCK1, stronger effect = lower value
# [4] = locus YJR066W, strain TOR1, stronger effect = lower value
# [5] = locus YLR113W, strain HOG1, stronger effect = lower value
# [6] = locus YNL183C, strain NPR1, stronger effect = lower value
# [7] = locus YOR231W, strain MKK1, stronger effect = lower value
# [8] = locus YPL256C, strain CLN2, stronger effect = lower value
# [9] = locus YDL101C, strain DUN1, stronger effect = lower value
# [10] = locus YAL013W, strain DEP1, stronger effect = lower value
# [11] = locus YBR229C, strain ROT2, stronger effect = lower value
# [12] = locus YDL134C, strain PPH21, stronger effect = lower value
# [13] = locus YDR150W, strain NUM1, stronger effect = lower value
# [14] = locus YEL061C, strain CIN8, stronger effect = lower value
# [15] = locus YGR078C, strain PAC10, stronger effect = lower value
# [16] = locus YHR087W, strain rtc3, stronger effect = lower value
# [17] = locus YJR043C, strain POL32, stronger effect = lower value
# [18] = locus YJR075W, strain HOC1, stronger effect = lower value
# [19] = locus YLR039C, strain RIC1, stronger effect = lower value
# [20] = locus YLR058C, strain SHM2 (second series), stronger effect = lower value
# [21] = locus YLR085C, strain ARP6, stronger effect = lower value
# [22] = locus YLR262C, strain YPT6, stronger effect = lower value
# [23] = locus YML094W, strain GIM5, stronger effect = lower value
# [24] = locus YMR219W, strain ESC1, stronger effect = lower value
# [25] = locus YNL153C, strain GIM3, stronger effect = lower value
# [26] = locus YNL298W, strain CLA4 (second series), stronger effect = lower value
# [27] = locus YNL322C, strain KRE1, stronger effect = lower value
# [28] = locus YNR030W, strain Alg12, stronger effect = lower value
# [29] = locus YOL006C, strain TOP1, stronger effect = lower value
# [30] = locus YPL055C, strain LGE1, stronger effect = lower value
# [31] = locus YPL241C, strain CIN2, stronger effect = lower value
# [32] = locus YPR135W, strain CTF4, stronger effect = lower value
compound,measurement,setting,value
OC[C@H]1O[C@H](OC[C@H]2O[C@@H](O)[C@H](O)[C@@H](O)[C@@H]2O)[C@H](O)[C@@H](O)[C@H]1O,normalized growth,[1],1.05
same,normalized growth,[2],1.03
same,normalized growth,[3],1.05
same,normalized growth,[4],0.982
same,normalized growth,[5],1.01
same,normalized growth,[6],0.997
same,normalized growth,[7],1.04
same,normalized growth,[8],1.06
N#CC(C#N)=C/C=C(/Sc1nc2ccccc2s1)c1ccc(Br)cc1,normalized growth,"locus YAR019C, strain CDC15, stronger effect = lower value",0.148 (active)
same,normalized growth,"locus YBL105C, strain PKC1, stronger effect = lower value",0.157 (active)
same,normalized growth,"locus YBR135W, strain CKS1, stronger effect = lower value",0.189 (active)
same,normalized growth,"locus YBR136W, strain MEC1, stronger effect = lower value",0.206 (active)
same,normalized growth,"locus YBR160W, strain CDC28, stronger effect = lower value",0.22 (active)
same,normalized growth,"locus YDL017W, strain CDC7, stronger effect = lower value",0.207 (active)
same,normalized growth,"locus YDL028C, strain MPS1, stronger effect = lower value",0.28 (active)
same,normalized growth,[9],0.338 (active)
same,normalized growth,"locus YDL108W, strain KIN28, stronger effect = lower value",0.289 (active)
same,normalized growth,"locus YDL132W, strain cdc53, stronger effect = lower value",0.299 (active)
same,normalized growth,"locus YDL214C, strain PRR2, stronger effect = lower value",0.144 (active)
same,normalized growth,"locus YDR052C, strain DBF4, stronger effect = lower value",0.695 (active)
same,normalized growth,"locus YDR054C, strain cdc34, stronger effect = lower value",0.145 (active)
same,normalized growth,"locus YDR226W, strain ADK1, stronger effect = lower value",0.28 (active)
same,normalized growth,"locus YDR477W, strain SNF1, stronger effect = lower value",0.144 (active)
same,normalized growth,"locus YER123W, strain YCK3, stronger effect = lower value",0.217 (active)
same,normalized growth,"locus YER133W, strain GLC7, stronger effect = lower value",0.168 (active)
same,normalized growth,"locus YFL009W, strain cdc4, stronger effect = lower value",0.317 (active)
same,normalized growth,"locus YFL029C, strain CAK1, stronger effect = lower value",0.153 (active)
same,normalized growth,"locus YFR003C, strain YPI1, stronger effect = lower value",0.253 (active)
same,normalized growth,"locus YFR019W, strain FAB1, stronger effect = lower value",0.146 (active)
same,normalized growth,"locus YFR028C, strain CDC14, stronger effect = lower value",0.187 (active)
same,normalized growth,"locus YGR040W, strain KSS1, stronger effect = lower value",0.156 (active)
same,normalized growth,"locus YGR052W, strain FMP48, stronger effect = lower value",0.167 (active)
same,normalized growth,"locus YGR092W, strain DBF2, stronger effect = lower value",0.155 (active)
same,normalized growth,[1],0.124 (active)
same,normalized growth,[2],0.17 (active)
same,normalized growth,"locus YHR082C, strain KSP1, stronger effect = lower value",0.163 (active)
same,normalized growth,"locus YHR205W, strain SCH9, stronger effect = lower value",0.0272 (active)
same,normalized growth,"locus YIL147C, strain SLN1, stronger effect = lower value",0.215 (active)
same,normalized growth,[3],0.116 (active)
same,normalized growth,"locus YJL128C, strain PBS2, stronger effect = lower value",0.391 (active)
same,normalized growth,"locus YJL157C, strain FAR1, stronger effect = lower value",0.118 (active)
same,normalized growth,"locus YJR016C, strain ILV3, stronger effect = lower value",0.176 (active)
same,normalized growth,"locus YJR066W, strain TOR1 (second series), stronger effect = lower value",0.114 (active)
same,normalized growth,[4],0.156 (active)
same,normalized growth,"locus YKL048C, strain ELM1, stronger effect = lower value",0.322 (active)
same,normalized growth,"locus YKL067W, strain YNK1, stronger effect = lower value",0.137 (active)
same,normalized growth,"locus YKL101W, strain HSL1, stronger effect = lower value",0.175 (active)
same,normalized growth,"locus YKL193C, strain SDS22, stronger effect = lower value",0.155 (active)
same,normalized growth,"locus YKL203C, strain TOR2, stronger effect = lower value",0.158 (active)
same,normalized growth,[5],0.218 (active)
same,normalized growth,"locus YLR133W, strain CKI1, stronger effect = lower value",0.149 (active)
same,normalized growth,"locus YLR403W, strain SFP1, stronger effect = lower value",0.0212 (active)
same,normalized growth,"locus YML070W, strain DAK1, stronger effect = lower value",0.172 (active)
same,normalized growth,"locus YMR001C, strain CDC5, stronger effect = lower value",0.126 (active)
same,normalized growth,"locus YMR205C, strain PFK2 (second series), stronger effect = lower value",0.138 (active)
same,normalized growth,"locus YMR277W, strain FCP1, stronger effect = lower value",0.144 (active)
same,normalized growth,"locus YNL006W, strain LST8, stronger effect = lower value",0.13 (active)
same,normalized growth,"locus YNL020C, strain ARK1, stronger effect = lower value",0.142 (active)
same,normalized growth,"locus YNL161W, strain CBK1, stronger effect = lower value",0.164 (active)
same,normalized growth,[6],0.153 (active)
same,normalized growth,"locus YNL207W, strain RIO2, stronger effect = lower value",0.21 (active)
same,normalized growth,"locus YNL222W, strain SSU72, stronger effect = lower value",0.177 (active)
same,normalized growth,"locus YNL307C, strain MCK1 (second series), stronger effect = lower value",0.137 (active)
same,normalized growth,"locus YOL078W, strain AVO1, stronger effect = lower value",0.154 (active)
same,normalized growth,"locus YOL136C, strain PFK27, stronger effect = lower value",0.161 (active)
same,normalized growth,"locus YOR061W, strain CKA2, stronger effect = lower value",0.174 (active)
same,normalized growth,"locus YOR119C, strain RIO1, stronger effect = lower value",0.155 (active)
same,normalized growth,[7],0.171 (active)
same,normalized growth,"locus YOR329C, strain SCD5, stronger effect = lower value",0.164 (active)
same,normalized growth,"locus YPL031C, strain PHO85, stronger effect = lower value",0.135 (active)
same,normalized growth,"locus YPL153C, strain RAD53, stronger effect = lower value",0.133 (active)
same,normalized growth,"locus YPL204W, strain HRR25, stronger effect = lower value",0.142 (active)
same,normalized growth,"locus YPL209C, strain IPL1, stronger effect = lower value",0.159 (active)
same,normalized growth,[8],0.216 (active)
same,normalized growth,"locus YPR025C, strain CCL1, stronger effect = lower value",0.181 (active)
same,normalized growth,"strain NNK1, stronger effect = lower value",0.304 (active)
same,normalized growth,"strain TSCII, stronger effect = lower value",0.157 (active)
CC(C)(O/N=C(/C(=O)N[C@@H]1C(=O)N2C(C(=O)[O-])=C(C[n+]3ccccc3)CSC12)c1csc(N)n1)C(=O)O (some centres undefined),normalized growth,[1],1.02
same,normalized growth,[2],1.02
same,normalized growth,[3],1.01
same,normalized growth,[4],0.95
same,normalized growth,[5],1.05
same,normalized growth,[6],0.962
same,normalized growth,[7],1.02
same,normalized growth,[8],1.03
COc1cc(C2N=C(c3ccc(Cl)cc3)SC(c3ccc(Cl)cc3)=N2)cc(OC)c1OC,normalized growth,[10],1
same,normalized growth,[11],1.01
same,normalized growth,[9],1.02
same,normalized growth,[12],1.03
same,normalized growth,[13],1.02
same,normalized growth,[14],0.997
same,normalized growth,[15],1.01
same,normalized growth,[1],0.991
same,normalized growth,[16],1.02
same,normalized growth,[17],1.03
same,normalized growth,[18],0.991
same,normalized growth,[19],1.02
same,normalized growth,[20],1.04
same,normalized growth,[21],1
same,normalized growth,[22],1.03
same,normalized growth,[23],1
same,normalized growth,[24],1
same,normalized growth,"locus YMR263W, strain SAP30, stronger effect = lower value",0.949
same,normalized growth,[25],1.01
same,normalized growth,[26],1.02
same,normalized growth,[27],1
same,normalized growth,[28],1.03
same,normalized growth,[29],0.891
same,normalized growth,[30],0.974
same,normalized growth,[31],1.01
same,normalized growth,[32],1.09
COc1ccc(-c2c(C)nc3ccc(Cl)cc3c2-c2ccccc2)cc1OC,normalized growth,[10],0.91 (active)
same,normalized growth,[11],0.937
same,normalized growth,[9],0.945
same,normalized growth,[12],0.914 (active)
same,normalized growth,[13],0.861
same,normalized growth,[14],0.949
same,normalized growth,[15],0.935
same,normalized growth,[1],0.759
same,normalized growth,[16],0.913
same,normalized growth,[17],0.977
same,normalized growth,[18],0.819 (active)
same,normalized growth,"locus YKL190W, strain CNB1, stronger effect = lower value",0.98
same,normalized growth,[19],0.821
same,normalized growth,[20],0.986
same,normalized growth,[21],0.785
same,normalized growth,[22],0.948
same,normalized growth,[23],0.933
same,normalized growth,[24],0.947
same,normalized growth,"locus YMR307W, strain GAS1, stronger effect = lower value",0.546 (active)
same,normalized growth,"locus YNL128W, strain TEP1, stronger effect = lower value",1.01
same,normalized growth,[25],0.972
same,normalized growth,[26],1
same,normalized growth,[27],0.98
same,normalized growth,[28],0.889
same,normalized growth,[29],0.817
same,normalized growth,[30],0.798
same,normalized growth,[31],0.85 (active)
same,normalized growth,[32],0.754
